Reference: PubChem BioAssay (EPA / NIEHS)
Records with an inconclusive call do not appear. Activity calls are given as the source filed them. How the source made its calls, unless noted: active means hit-call score of the fitted dose curve at least 0.9, where 1 is the maximum; inactive means score below 0.9.

Tests used:
[1] = CCTE_Shafer_MEA_dev_per_burst_spike_percent: CCTE's Neural Network Formation Assay for Percent of Spikes in a Burst, Shafer Lab (AID 2284032);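 on AC50: fitted as a decrease in burst spike percentage below DMSO baseline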
How it was run: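 Value is trapezoidal AUC over recordings on days 5, 7, 9 and 12 of the well-mean fraction of spikes falling in single-electrode bursts; rat cortical cultures exposed continuously from plating, treatment renewed DIV 5 and 9, fitted downward against DMSO.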

[2] = CCTE_Shafer_MEA_dev_active_electrodes_number: CCTE's Neural Network Formation Assay for Number of Active Electrodes, Shafer Lab (AID 2284040; active means hit-call score of the fitted dose curve at least 0.9, where 1 is the maximum;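 on AC50: potency for loss of active electrodes versus DMSO so lower counts are hits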)
How it was run: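 Counts electrodes per well firing at least 5 spikes/min, recorded on days 5, 7, 9 and 12 in rat cortical cultures dosed continuously from plating (treatment refreshed DIV 5, 9). Value is the area under the curve over recordings, fitted downward relative to DMSO.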

[3] = CCTE_Shafer_MEA_dev_burst_rate: CCTE's Neural Network Formation Assay for Burst Rate, Shafer Lab (AID 2284042);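 on AC50: potency for loss of burst rate below DMSO control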
How it was run: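 Developmental network assay measuring how 12-day exposure of rat cortical neuron cultures alters bursting on extracellular MEA recordings. Values are AUC of well-mean burst rate across four recording days, relative to DMSO vehicle.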

[4] = CCTE_Shafer_MEA_dev_per_burst_interspike_interval: CCTE's Neural Network Formation Assay for Burst Interspike Interval, Shafer Lab (AID 2284044);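 on AC50: potency for a decrease of within-burst interspike interval below DMSO level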
How it was run: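 Developmental network-formation MEA in primary rat cortical cultures with exposure spanning days 0–12. Within-burst ISI is averaged per well and integrated across recording days by area under the curve, with DMSO as negative control baseline.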

[5] = CCTE_Shafer_MEA_dev_burst_duration_mean: CCTE's Neural Network Formation Assay for Mean Burst Duration, Shafer Lab (AID 2284045);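 on AC50: curve fitted for loss meaning shorter burst duration than DMSO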
How it was run: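 Rat cortical cultures, 1.5 x 10^5 cells/well with laminin drop; continuous dosing days 0–12, media plus treatment refreshed DIV 5, 9. AxIS adaptive spike detection; mean single-electrode burst duration, AUC over four recordings, negative direction vs DMSO.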

[6] = CCTE_Shafer_MEA_dev_interburst_interval_mean: CCTE's Neural Network Formation Assay for Mean Interburst Interval, Shafer Lab (AID 2284046);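 further: well-mean interburst interval of bursting electrodes as AUC over four recording days; curve fitted for decrease in interburst interval relative to DMSO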
How it was run: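 Network formation assay in primary rat cortical cultures, exposed from DIV 0 to 12. Mean interburst interval per well, integrated as AUC over four recordings.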

[7] = CCTE_Shafer_MEA_dev_inter_network_spike_interval_mean: CCTE's Neural Network Formation Assay for Mean Inter-network Spike Interval, Shafer Lab (AID 2284047);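 on AC50: potency for a decrease in mean inter-network spike interval below DMSO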
How it was run: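 Compound was given at plating to primary rat cortical neurons and renewed with full medium changes on DIV 5 and 9. Extracellular activity was recorded on days 5, 7, 9, 12; AUC values were fitted for loss relative to DMSO control.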

[8] = CCTE_Deisenroth_AIME_384WELL_CTox_Active: Cytotoxicity Assessment (CTOX) in CCTE's 384-well Estrogen Receptor Transactivation Assay with AIME metabolic competence (metabolism positive), Deisenroth Lab (AID 2284037; active means hit-call score of the fitted dose curve at least 0.9, where 1 is the maximum;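 further: chemicals first conditioned 2 h by alginate-bound induced rat liver S9 before cells; activity means signal loss indicating cell death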)
How it was run: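 Chemicals pre-incubated 2 hours with alginate-immobilised phenobarbital/beta-naphthoflavone-induced male Sprague Dawley rat liver S9, then conditioned medium applied 24 hour to VM7Luc4E2 cells. Viability by fluorogenic protease substrate; 10-point series 0.002 - 200 uM.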

[9] = CCTE_Deisenroth_AIME_384WELL_CTox_Inactive: Cytotoxicity Assessment (CTOX) in CCTE's 384-well Estrogen Receptor Transactivation Assay without AIME metabolic competence (metabolism negative), Deisenroth Lab (AID 2284039; active means hit-call score of the fitted dose curve at least 0.9, where 1 is the maximum;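 further: cell viability via live-cell protease substrate cleaved to fluorescent probe; cells exposed 24 h to medium preincubated 2 h with alginate-water beads without S9; loss of fluorescence signal means loss of viability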)
How it was run: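 Fluorescence from a live-cell protease substrate, read after 24 h in VM7Luc4E2 cells, indicated viability. Test medium came from a 2 h AIME step without hepatic S9 (alginate-water microspheres); concentrations spanned 0.002 - 200 uM, single technical replicate per run.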

[10] = CCTE_Shafer_MEA_dev_bursting_electrodes_number: CCTE's Neural Network Formation Assay for Number of Bursting Electrodes, Shafer Lab (AID 2284043; active means hit-call score of the fitted dose curve at least 0.9, where 1 is the maximum;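 on AC50: potency is for loss of bursting electrodes relative to DMSO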)
How it was run: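 Rat cortical primary neurons, 48-well MEA, 16 electrodes/well; dosing DIV 0–12, re-dosed with full media change DIV 5, 9. Recordings DIV 5/7/9/12, AxIS adaptive spike detector; bursting electrode = ≥1 burst/2 min. AUC across days; loss of signal vs DMSO.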

Measured: AC50

OC(Cn1cncn1)(Cn1cncn1)c1ccc(F)cc1F
active: [7] 3.83 µM
not listed: [8] | [9] | [10]
inactive: all other assays above

O=C1CN(N=Cc2ccc([N+](=O)[O-])o2)C(=O)N1
inactive: [8]
active: [9] 31.2 µM

COc1cc2c(c(OC)c1OC)-c1ccc(OC)c(=O)cc1[C@@H](NC(C)=O)CC2
active: [1] 0.0285 µM | [8] 19.8 µM | [9] 19.8 µM | [2] 0.0284 µM | [3] 0.0276 µM | [10] 0.027 µM | [4] 0.00647 µM | [5] 0.00651 µM | [6] 0.0159 µM | [7] 0.0262 µM

CC(C)CCCCCCOC(=O)C1CCCCC1C(=O)OCCCCCCC(C)C (stereo not drawn)
inactive: [8]

COS(C)(=O)=O
inactive: [8] | [9]

CCCc1ccccc1
inactive: [8] | [9]

CC(C)CC(C)O (stereo not drawn)
inactive: [8] | [9]

CCCCCOC(C)=O
inactive: [8] | [9]

CCOC(N)=O
inactive: [8] | [9]

O=C(Cl)C(F)(F)C(F)(F)C(F)(F)C(=O)Cl
active: [1] 15 µM
not listed: [8] | [9]
inactive: all other assays above

FC(F)(F)COC(OCC(F)(F)F)OCC(F)(F)F
not listed: [8] | [9]
inactive: all other assays above

NC(=O)N1c2ccccc2C=Cc2ccccc21
not listed: [8] | [9]
inactive: all other assays above

OCc1ccccc1
inactive: [8] | [9]

CCc1cccc(CC)c1N
active: [9] 160 µM
inactive: [8]

C=CCc1cc(S(=O)(=O)c2ccc(O)c(CC=C)c2)ccc1O
active: [8] 169 µM
inactive: [9]

NCC(F)(F)C(F)(F)C(F)(F)C(F)(F)F
not listed: [8] | [9]
inactive: all other assays above

NNC(=O)c1ccncc1
active: [10] 0.595 µM
not listed: [8] | [9]
inactive: all other assays above

c1ccc2c(c1)-c1cccc3c1c-2cc1ccccc13
active: [9] 19.8 µM | [2] 7.57 µM | [10] 5.07 µM
inactive: all other assays above

CCCC(CCC)C(=O)O
not listed: [7] | [8] | [9]
inactive: all other assays above
